From PubChem BioAssay (NCI)
Compounds without any hit were thinned out: in the full panel of roughly 83,000, 20% have a hit.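 Interpretation: 100, growth as untreated; towards 0, rising growth inhibition; 0, no net growth; 0 to -100, cell death. Compounds scoring below 10 were considered active.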 Calls of active or inactive are those of the source.

test system: HL-60(TB) leukemia; test: NCI-60 one-dose screen, 48 h (100 = growth as untreated, 0 = no growth, -100 = all killed); conditions: 10 µM unless noted

Q: Which growth does the source give for Cc1[nH]n(-c2cccc(Cl)c2)c(=O)c1/C=C1\C=c2ccccc2=CC1=O here?
A: The growth was 104% (inactive).

Q: CCCCn1cnc2c(SCc3ccc([N+](=O)[O-])cc3)nc(N)nc21 was tested. Which growth did it give?
A: The growth was -42.6% (active).

Q: For CCOc1ccccc1-c1cc(-c2cccs2)c(C#N)c(=O)[nH]1, which growth is on record?
A: The growth was 78.9% (inactive).

Q: How did the growth turn out when COc1ccc(CN2CCC(N3CCCC3=O)c3cc(Cl)ccc32)cc1 (stereo not given) was run?
A: Its growth is 80.2% (inactive).

Q: With O=C1c2ccccc2C(=O)c2c(NCCN=Cc3ccccc3O)cccc21 as the compound, how does the growth read?
A: The growth was 44% (inactive).

Q: CCC(C)(CC)c1ccc(O)c(C)c1 was tested. Which growth did it give?
A: The growth was 105% (inactive).

Q: O=C(Nc1ccc(F)cc1)ON=C1CCCCC1 was tested. Which growth did it give?
A: The growth was 86.8% [100 µM] (inactive).

Q: Which growth does the source give for OB(O)c1ccsc1-c1nc2ccc3[nH]ncc3c2c2c1CCCC2 here?
A: The growth was 52.2% (inactive).

Q: COc1cc(C(=O)c2c(-c3ccccc3)oc3ccccc23)cc(OC)c1O was tested. Which growth did it give?
A: Its growth is 5.07% (active).

Q: With O=C(COc1ccc(-c2nc3cc(Cl)c(Cl)cc3[nH]2)cc1)N=Nc1c(O)[nH]c2ccc(Cl)cc12 as the compound, how does the growth read?
A: Its growth is 55.5% (inactive).

Q: CNC1=C([N+](=O)[O-])C(c2ccc(OC)cc2)C(C#N)=C(c2cccs2)O1 (stereo not given) was tested. Which growth did it give?
A: The growth was 99.5% (inactive).

Q: Cc1cccc(Cl)c1NC(=O)c1cnc(Nc2cc(N3CCOCC3)cc(S(C)(=O)=O)c2)s1 was tested. Which growth did it give?
A: The growth was 110% (inactive).

Q: How did the growth turn out when CCOC(=O)C1=C(c2ccccc2)N=C2SC=C(c3ccc(Cl)cc3)N2C1c1ccc(Cl)cc1 (stereo not given) was run?
A: Its growth is 52.6% (inactive).

Q: How did the growth turn out when Clc1ccc2c(NCCN3CCN(c4ccnc(N5CCCC5)n4)CC3)ccnc2c1 was run?
A: The growth was 37.4% (inactive).

Q: How did the growth turn out when CCN1C2=C(SC(=S)C1=C1SC(C(=O)OC)=C(C(=O)OC)S1)SC(=Nc1ccc(OC)cc1)C2=O was run?
A: The growth was 26% (inactive).

Q: For OCC12CCCC(CO)(COC1)C2O (stereo not given), which growth is on record?
A: Its growth is 118% (inactive).

Q: With Cn1cc(-c2ccc3c(Nc4cccc(NC(=O)Nc5cccc(F)c5)c4)ncnc3c2)cn1 as the compound, how does the growth read?
A: Its growth is 74.1% (inactive).

Q: How did the growth turn out when CCOc1ccccc1/C=N\N=C(N/N=C/c1ccccc1OCC)N/N=C/c1ccccc1OCC was run?
A: Its growth is 11.9% (inactive).

Q: COC(=O)/C(=C\c1ccc(OC)cc1)C(=O)N1c2ccccc2Sc2ccccc21 was tested. Which growth did it give?
A: Its growth is 16.5% (inactive).

Q: Which growth does the source give for O=C(NCCN1CCOCC1)OCc1nc2nc(Cl)nc(N3CCOCC3)c2[nH]1 here?
A: Its growth is -54% (active).

Q: How did the growth turn out when CCN(CC)C(=O)c1cccnc1 was run?
A: The growth was 93.8% (inactive).

Q: Nc1nc2c(c3ncncc13)C(c1cccc(C(F)(F)F)c1)Cc1ncncc1-2 (stereo not given) was tested. Which growth did it give?
A: Its growth is 10.7% (inactive).

Q: Which growth does the source give for O=C1Nc2ccccc2/C1=C\c1ccccc1O here?
A: Its growth is 75.2% (inactive).

Q: How did the growth turn out when NC(=O)NS(=O)(=O)c1ccc(N2N=C(C(F)(F)F)CC2c2cc(C(F)(F)F)cc(C(F)(F)F)c2)cc1 (stereo not given) was run?
A: The growth was 38.7% (inactive).

Q: How did the growth turn out when Cc1ccc(C(=O)NCCCNc2nccc(-n3ccc4cccnc43)n2)cc1 was run?
A: Its growth is 105% (inactive).

Q: For O=C(N/N=C/c1ccc(Cl)cc1)c1cc(-c2cc3ccccc3o2)nn1-c1ccccc1, which growth is on record?
A: The growth was 117% (inactive).

Q: With CC(C)CSc1ncnc2nc[nH]c12 as the compound, how does the growth read?
A: Its growth is 133% (inactive).

Q: With COc1ccc(-c2nn(-c3ccc(NC(=O)Nc4ccc(Cl)c(C(F)(F)F)c4)cc3)cc2-c2ccncc2)cc1Cl as the compound, how does the growth read?
A: Its growth is -11.9% (active).

Q: With CC(C)(C)c1cc(C=O)cc(C(C)(C)C)c1O as the compound, how does the growth read?
A: Its growth is -23.5% (active).

Q: How did the growth turn out when COc1ccc(-c2n[nH]nc2-c2cc(OC)c3c(c2)OCO3)cc1 was run?
A: The growth was -38.2% (active).

Q: For COc1ccc2c(c1OC)C(=O)O[C@@H]2[C@H]1c2c(c(C#CC#Cc3ccc(F)c(F)c3)c3c(c2OC)OCO3)CCN1C, which growth is on record?
A: Its growth is 76.9% (inactive).

Q: Which growth does the source give for Nc1nc(Cl)cc(NCCCCNc2cc(Cl)nc(N)n2)n1 here?
A: Its growth is 101% (inactive).

Q: With CCCCCCCCCCCCCCCCCCOc1ccc(CC(=O)OCC[N+]2(C)CCCC2)cc1 as the compound, how does the growth read?
A: The growth was 101% (inactive).

Q: Which growth does the source give for Cc1nc2oc3ccccc3c(=O)c2cc1C(=O)NCc1ccccc1 here?
A: The growth was 69.5% (inactive).

Q: With CC([C@H]1CCC2C3CCC4C[C@@H](NC=O)CC[C@]4(C)C3CC[C@@]21C)N(C)C (stereo not given in full) as the compound, how does the growth read?
A: Its growth is -61.1% (active).

Q: COc1ccccc1CNc1nc(N)nc2[nH]c3ccc(O)cc3c12 was tested. Which growth did it give?
A: Its growth is 34.3% (inactive).

Q: COc1cc(-c2nn(-c3cccc(NC(=O)NCCNS(=O)(=O)c4ccc(Cl)cc4)c3)cc2-c2ccncc2)ccc1Cl was tested. Which growth did it give?
A: The growth was 1.37% (active).

Q: Cc1cc(C)n(Nc2nc3ccccc3[nH]c2=O)c(=O)c1C#N was tested. Which growth did it give?
A: The growth was 102% (inactive).

Q: For COC(=O)CCC/C=C\C[C@H]1C=CC(=O)/C1=C/C[C@@H](O)C/C=C\CC(F)(F)F, which growth is on record?
A: The growth was 1.03% (active).

Q: For CC(C)(C)OC(=O)CN1CCc2c(sc3ncnc(N/N=C/c4ccccc4Br)c23)C1, which growth is on record?
A: The growth was 92.1% (inactive).
